# Data published in article PMC7862700, “An all-to-all approach to the identification of sequence-specific readers for epigenetic DNA modifications on cytosine”.
# Key:
# Assay in all cases: DAPPL (digital affinity profiling via proximity ligation, sequencing); 10 mM Tris-HCl pH 7.5, 50 mM NaCl, 1 mM DTT, 4% glycerol, room temperature, 30 min; GST-TFs on glutathione beads, 16-mer random dsDNA library, 0.1% formaldehyde crosslink after washing; high values mean tight binding
# FLI1 = target: T1, FLI1 (Homo sapiens, UniProt Q01543 1-452); details: protein: recombinant; tags: N-terminal GST; dsDNA, one strand shown
# T1 sequence: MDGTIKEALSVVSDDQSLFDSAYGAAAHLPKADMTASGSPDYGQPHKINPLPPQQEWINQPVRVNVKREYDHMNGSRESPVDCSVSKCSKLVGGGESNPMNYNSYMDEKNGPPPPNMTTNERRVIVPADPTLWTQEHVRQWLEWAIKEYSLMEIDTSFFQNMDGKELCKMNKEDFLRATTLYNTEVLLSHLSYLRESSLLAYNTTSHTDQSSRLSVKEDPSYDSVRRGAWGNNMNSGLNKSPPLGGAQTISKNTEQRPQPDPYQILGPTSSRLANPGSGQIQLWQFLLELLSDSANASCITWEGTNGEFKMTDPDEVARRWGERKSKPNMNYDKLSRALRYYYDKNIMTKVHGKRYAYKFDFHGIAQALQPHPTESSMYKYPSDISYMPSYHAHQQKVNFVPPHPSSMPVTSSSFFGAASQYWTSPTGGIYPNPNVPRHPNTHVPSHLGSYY
# In short: (§1)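 GST fusions of human transcription factors were expressed in yeast and captured with glutathione beads. Once given DNA barcodes and pooled alongside a tag-only sample, they were incubated for 30 min at room temperature with 200 nmole of a random double-stranded 16-mer DNA library in Tris/NaCl/DTT/glycerol buffer, then washed, crosslinked (0.1% formaldehyde), proximity-ligated, PCR-amplified and sequenced on an Illumina NextSeq500. The binding signal of each hexamer is its read frequency for a factor divided by its frequency for the tag-only sample.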
# ELK1 = target: T2, ELK1 (Homo sapiens, UniProt P19419 1-428); details: protein: recombinant; tags: N-terminal GST; dsDNA, one strand shown
# T2 sequence: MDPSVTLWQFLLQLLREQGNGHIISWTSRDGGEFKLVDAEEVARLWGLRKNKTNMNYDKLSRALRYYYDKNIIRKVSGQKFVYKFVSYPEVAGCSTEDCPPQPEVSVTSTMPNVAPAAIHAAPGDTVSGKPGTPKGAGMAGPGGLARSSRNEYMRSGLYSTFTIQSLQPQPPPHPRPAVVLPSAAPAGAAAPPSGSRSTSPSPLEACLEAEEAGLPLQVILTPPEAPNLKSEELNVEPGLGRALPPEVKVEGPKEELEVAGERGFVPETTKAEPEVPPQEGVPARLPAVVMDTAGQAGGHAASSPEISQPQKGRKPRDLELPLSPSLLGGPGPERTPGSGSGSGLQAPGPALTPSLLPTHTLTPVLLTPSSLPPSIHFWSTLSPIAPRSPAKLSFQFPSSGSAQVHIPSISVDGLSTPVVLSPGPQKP
# In short: as §1
# GABPA = target: T3, GABPA (Homo sapiens, UniProt Q06546 1-454); details: protein: recombinant; tags: N-terminal GST; dsDNA, one strand shown
# T3 sequence: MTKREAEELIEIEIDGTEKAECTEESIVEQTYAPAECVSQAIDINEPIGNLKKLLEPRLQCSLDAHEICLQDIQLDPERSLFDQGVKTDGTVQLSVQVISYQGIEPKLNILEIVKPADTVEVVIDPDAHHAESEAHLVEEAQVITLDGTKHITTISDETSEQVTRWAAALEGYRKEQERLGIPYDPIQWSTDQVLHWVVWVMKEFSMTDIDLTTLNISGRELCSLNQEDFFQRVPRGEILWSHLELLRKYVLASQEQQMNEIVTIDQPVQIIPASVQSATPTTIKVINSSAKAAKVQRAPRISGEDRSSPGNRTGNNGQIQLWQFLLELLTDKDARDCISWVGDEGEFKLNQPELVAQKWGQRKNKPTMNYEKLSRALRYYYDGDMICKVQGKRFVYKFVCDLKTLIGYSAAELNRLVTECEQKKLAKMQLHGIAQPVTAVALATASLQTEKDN
# In short: as §1
# ERG = target: T4, ERG (Homo sapiens, UniProt P11308 1-479); details: protein: recombinant; tags: N-terminal GST; dsDNA, one strand shown
# T4 sequence: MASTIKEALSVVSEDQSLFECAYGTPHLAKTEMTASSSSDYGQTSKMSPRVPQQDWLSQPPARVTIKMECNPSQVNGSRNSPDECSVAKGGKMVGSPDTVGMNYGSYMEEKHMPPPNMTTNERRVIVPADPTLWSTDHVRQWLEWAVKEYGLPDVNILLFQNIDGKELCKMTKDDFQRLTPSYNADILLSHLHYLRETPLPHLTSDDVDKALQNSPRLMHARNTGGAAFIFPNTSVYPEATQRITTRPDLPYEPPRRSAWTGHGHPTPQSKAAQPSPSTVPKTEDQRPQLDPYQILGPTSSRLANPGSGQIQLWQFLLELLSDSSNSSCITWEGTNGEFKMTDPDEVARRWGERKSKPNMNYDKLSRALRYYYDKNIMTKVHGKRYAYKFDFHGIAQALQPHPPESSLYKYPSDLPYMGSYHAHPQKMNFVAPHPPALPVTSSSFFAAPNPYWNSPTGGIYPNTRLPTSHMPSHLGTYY
# In short: as §1
# ELF1 = ELF1 (Homo sapiens, UniProt P32519 1-619); details: protein: recombinant; tags: N-terminal GST; dsDNA, one strand shown
# In short: as §1
# EHF = target: T5, EHF (Homo sapiens, UniProt Q9NZC4 1-300); details: protein: recombinant; tags: N-terminal GST; dsDNA, one strand shown
# T5 sequence: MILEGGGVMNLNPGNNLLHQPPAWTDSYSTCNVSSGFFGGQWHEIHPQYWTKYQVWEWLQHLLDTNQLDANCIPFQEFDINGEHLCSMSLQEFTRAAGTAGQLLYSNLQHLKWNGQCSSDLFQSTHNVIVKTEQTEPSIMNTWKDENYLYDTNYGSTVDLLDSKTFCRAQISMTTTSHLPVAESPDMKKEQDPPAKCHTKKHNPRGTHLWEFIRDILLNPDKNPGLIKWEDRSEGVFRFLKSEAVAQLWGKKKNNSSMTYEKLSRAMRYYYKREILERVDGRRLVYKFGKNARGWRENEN
# In short: as §1
# SPI1 = SPI1 (Homo sapiens, UniProt P17947 1-270); details: protein: recombinant; tags: N-terminal GST; dsDNA, one strand shown
# In short: as §1
# SPIB = SPIB (Homo sapiens, UniProt Q01892 1-262); details: protein: recombinant; tags: N-terminal GST; dsDNA, one strand shown
# In short: as §1
# ELK3 = target: T6, ELK3 (Homo sapiens, UniProt P41970 1-407); details: protein: recombinant; tags: N-terminal GST; dsDNA, one strand shown
# T6 sequence: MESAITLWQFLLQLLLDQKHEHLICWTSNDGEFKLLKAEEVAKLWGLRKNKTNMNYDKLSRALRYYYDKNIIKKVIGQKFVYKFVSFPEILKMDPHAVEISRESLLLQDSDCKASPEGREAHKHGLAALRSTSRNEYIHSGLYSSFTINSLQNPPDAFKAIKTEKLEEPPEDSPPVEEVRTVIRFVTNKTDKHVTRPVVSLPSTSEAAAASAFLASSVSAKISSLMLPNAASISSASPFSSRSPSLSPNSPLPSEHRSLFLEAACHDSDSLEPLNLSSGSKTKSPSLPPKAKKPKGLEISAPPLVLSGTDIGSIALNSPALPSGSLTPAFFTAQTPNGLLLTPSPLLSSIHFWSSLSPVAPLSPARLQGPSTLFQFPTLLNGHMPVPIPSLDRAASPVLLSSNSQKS
# In short: as §1
# FEV = target: T7, FEV (Homo sapiens, UniProt Q99581 1-238); details: protein: recombinant; tags: N-terminal GST; dsDNA, one strand shown
# T7 sequence: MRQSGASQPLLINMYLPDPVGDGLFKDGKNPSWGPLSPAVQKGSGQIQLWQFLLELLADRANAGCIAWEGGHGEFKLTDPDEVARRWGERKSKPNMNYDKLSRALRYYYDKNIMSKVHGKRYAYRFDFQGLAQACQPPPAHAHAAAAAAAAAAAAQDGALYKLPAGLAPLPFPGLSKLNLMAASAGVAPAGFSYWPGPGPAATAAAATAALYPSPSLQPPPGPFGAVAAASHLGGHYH
# In short: as §1
# ETV5 = ETV5 (Homo sapiens, UniProt P41161 1-510); details: protein: recombinant; tags: N-terminal GST; dsDNA, one strand shown
# In short: as §1
# HSF1 = HSF1 (Homo sapiens, UniProt Q00613 1-529); details: protein: recombinant; tags: N-terminal GST; chain copies: 3; dsDNA, one strand shown
# In short: as §1
# SPIC = target: T8, SPIC (Homo sapiens, UniProt Q8N5J4 1-248); details: protein: recombinant; tags: N-terminal GST; dsDNA, one strand shown
# T8 sequence: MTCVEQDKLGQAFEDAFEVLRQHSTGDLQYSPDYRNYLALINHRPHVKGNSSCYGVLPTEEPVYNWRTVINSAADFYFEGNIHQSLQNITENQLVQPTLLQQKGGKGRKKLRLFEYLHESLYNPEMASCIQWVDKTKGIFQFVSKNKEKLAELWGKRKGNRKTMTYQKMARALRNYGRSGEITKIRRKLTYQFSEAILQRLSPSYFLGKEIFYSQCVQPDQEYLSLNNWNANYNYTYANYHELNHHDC
# In short: as §1
# ELF4 = ELF4 (Homo sapiens, UniProt Q99607 1-663); details: protein: recombinant; tags: N-terminal GST; dsDNA, one strand shown
# In short: as §1
# ELK4 = target: T9, ELK4 (Homo sapiens, UniProt P28324-2 1-405); details: protein: recombinant; tags: N-terminal GST; dsDNA, one strand shown
# T9 sequence: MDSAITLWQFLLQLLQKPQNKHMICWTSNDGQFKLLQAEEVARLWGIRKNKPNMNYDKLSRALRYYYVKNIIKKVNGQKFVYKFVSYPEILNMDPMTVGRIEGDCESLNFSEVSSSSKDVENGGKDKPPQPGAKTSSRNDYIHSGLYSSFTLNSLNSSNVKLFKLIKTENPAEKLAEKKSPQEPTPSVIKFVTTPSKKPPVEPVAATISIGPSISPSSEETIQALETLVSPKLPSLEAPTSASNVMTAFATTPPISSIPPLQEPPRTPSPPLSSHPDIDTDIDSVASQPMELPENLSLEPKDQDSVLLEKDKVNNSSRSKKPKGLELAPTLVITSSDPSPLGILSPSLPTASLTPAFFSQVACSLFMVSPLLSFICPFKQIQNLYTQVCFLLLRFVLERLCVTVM
# In short: as §1
# ETV2 = target: T10, ETV2 (Homo sapiens, UniProt O00321 1-342); details: protein: recombinant; tags: N-terminal GST; dsDNA, one strand shown
# T10 sequence: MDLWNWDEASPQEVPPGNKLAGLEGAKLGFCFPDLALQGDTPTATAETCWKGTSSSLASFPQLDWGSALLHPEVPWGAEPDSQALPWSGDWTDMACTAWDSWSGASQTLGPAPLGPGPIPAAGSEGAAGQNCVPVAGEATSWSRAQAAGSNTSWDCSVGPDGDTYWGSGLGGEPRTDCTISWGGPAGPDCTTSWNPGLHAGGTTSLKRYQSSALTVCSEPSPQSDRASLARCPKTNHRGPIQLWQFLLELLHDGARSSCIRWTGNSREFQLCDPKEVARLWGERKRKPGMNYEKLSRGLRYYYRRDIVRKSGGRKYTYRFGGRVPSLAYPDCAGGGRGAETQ
# In short: as §1
# ELF3 = target: T11, ELF3 (Homo sapiens, UniProt P78545 1-371); details: protein: recombinant; tags: N-terminal GST; dsDNA, one strand shown
# T11 sequence: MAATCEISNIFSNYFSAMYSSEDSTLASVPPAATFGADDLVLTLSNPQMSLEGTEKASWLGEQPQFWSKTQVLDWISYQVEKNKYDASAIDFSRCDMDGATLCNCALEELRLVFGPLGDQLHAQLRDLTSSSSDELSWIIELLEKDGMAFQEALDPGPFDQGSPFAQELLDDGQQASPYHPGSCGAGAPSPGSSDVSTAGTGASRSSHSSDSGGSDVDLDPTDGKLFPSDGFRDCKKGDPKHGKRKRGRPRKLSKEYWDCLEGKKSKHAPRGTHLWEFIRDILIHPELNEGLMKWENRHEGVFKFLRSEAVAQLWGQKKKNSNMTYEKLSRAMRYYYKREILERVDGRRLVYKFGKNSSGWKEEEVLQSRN
# In short: as §1
# CRX = CRX (Homo sapiens, UniProt O43186 1-299); details: protein: recombinant; tags: N-terminal GST; dsDNA, one strand shown
# In short: as §1
# ETV1 = ETV1 (Homo sapiens, UniProt P50549 1-477); details: protein: recombinant; tags: N-terminal GST; dsDNA, one strand shown
# In short: as §1
# Sequence of HSF1 (Q00613 whole entry): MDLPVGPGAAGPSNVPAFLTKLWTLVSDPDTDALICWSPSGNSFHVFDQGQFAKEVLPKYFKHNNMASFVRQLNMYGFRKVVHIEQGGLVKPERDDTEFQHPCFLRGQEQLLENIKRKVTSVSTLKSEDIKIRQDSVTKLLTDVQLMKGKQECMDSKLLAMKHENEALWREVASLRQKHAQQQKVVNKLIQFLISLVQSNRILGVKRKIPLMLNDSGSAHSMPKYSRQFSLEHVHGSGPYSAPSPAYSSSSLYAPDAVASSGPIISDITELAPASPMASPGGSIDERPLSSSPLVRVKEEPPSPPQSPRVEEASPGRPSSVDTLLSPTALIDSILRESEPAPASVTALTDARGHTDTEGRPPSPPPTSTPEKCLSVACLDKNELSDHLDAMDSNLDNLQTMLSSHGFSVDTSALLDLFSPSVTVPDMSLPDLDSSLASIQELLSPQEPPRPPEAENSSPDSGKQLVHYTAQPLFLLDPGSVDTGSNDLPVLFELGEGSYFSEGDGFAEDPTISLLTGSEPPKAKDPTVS
# Sequence of SPIB (Q01892 whole entry): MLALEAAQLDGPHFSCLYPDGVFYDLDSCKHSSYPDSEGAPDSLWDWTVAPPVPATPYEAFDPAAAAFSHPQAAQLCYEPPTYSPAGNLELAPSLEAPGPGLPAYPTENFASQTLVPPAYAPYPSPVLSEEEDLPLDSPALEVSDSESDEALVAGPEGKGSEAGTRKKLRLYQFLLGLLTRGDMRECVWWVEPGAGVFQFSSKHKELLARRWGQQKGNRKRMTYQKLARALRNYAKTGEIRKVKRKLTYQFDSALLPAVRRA
# Sequence of ELF1 (P32519 whole entry): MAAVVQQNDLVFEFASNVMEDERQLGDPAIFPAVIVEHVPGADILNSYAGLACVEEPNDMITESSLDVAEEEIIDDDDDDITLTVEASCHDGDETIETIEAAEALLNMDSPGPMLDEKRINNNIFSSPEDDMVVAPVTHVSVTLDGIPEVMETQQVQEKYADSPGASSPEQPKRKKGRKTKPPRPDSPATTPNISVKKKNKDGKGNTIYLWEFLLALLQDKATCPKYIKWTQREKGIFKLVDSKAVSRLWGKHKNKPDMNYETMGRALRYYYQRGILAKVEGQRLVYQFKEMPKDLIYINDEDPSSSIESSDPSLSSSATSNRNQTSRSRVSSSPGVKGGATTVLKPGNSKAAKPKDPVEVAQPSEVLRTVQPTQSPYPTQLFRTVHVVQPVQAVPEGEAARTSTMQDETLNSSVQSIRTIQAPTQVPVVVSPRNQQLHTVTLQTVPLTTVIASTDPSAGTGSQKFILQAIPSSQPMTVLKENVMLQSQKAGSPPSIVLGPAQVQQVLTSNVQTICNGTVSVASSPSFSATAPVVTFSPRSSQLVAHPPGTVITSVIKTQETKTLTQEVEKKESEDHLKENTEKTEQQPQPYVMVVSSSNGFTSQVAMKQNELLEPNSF
# Sequence of ETV5 (P41161 whole entry): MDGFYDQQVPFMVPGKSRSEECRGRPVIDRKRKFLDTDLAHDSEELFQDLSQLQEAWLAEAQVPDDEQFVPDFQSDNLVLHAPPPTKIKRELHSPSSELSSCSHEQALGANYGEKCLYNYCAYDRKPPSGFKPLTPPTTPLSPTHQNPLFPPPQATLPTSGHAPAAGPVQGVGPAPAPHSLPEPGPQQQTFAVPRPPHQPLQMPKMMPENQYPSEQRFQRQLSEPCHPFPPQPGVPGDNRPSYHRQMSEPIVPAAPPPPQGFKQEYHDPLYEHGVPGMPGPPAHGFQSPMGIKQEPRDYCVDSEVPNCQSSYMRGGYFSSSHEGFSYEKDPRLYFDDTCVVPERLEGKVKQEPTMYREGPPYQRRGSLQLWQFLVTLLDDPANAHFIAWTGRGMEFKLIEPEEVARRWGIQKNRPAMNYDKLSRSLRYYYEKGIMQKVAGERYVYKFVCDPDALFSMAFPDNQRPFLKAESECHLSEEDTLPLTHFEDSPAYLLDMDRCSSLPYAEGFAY
# Sequence of ETV1 (P50549 whole entry): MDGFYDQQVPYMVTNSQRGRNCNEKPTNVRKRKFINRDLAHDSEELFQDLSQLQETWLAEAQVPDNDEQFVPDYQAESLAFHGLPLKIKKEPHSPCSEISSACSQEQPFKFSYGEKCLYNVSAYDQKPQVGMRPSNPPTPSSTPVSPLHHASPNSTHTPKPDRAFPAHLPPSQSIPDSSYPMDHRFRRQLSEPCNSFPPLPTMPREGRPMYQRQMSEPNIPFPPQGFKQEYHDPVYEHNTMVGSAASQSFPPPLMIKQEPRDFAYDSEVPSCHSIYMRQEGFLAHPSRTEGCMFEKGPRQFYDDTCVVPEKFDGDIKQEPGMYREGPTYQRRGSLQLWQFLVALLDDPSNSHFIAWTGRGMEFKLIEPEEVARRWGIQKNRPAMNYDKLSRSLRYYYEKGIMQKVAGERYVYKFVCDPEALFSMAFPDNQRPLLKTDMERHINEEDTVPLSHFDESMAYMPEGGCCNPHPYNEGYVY
# Sequence of CRX (O43186 whole entry): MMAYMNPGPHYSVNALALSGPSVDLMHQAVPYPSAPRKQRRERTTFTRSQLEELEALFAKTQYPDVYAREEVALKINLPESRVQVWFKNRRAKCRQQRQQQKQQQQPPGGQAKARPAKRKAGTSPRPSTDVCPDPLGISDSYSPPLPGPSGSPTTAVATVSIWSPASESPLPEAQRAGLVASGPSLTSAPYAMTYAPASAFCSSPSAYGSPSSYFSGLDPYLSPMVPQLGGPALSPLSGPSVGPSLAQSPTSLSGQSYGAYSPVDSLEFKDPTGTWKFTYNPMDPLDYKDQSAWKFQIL
# Sequence of ELF4 (Q99607 whole entry): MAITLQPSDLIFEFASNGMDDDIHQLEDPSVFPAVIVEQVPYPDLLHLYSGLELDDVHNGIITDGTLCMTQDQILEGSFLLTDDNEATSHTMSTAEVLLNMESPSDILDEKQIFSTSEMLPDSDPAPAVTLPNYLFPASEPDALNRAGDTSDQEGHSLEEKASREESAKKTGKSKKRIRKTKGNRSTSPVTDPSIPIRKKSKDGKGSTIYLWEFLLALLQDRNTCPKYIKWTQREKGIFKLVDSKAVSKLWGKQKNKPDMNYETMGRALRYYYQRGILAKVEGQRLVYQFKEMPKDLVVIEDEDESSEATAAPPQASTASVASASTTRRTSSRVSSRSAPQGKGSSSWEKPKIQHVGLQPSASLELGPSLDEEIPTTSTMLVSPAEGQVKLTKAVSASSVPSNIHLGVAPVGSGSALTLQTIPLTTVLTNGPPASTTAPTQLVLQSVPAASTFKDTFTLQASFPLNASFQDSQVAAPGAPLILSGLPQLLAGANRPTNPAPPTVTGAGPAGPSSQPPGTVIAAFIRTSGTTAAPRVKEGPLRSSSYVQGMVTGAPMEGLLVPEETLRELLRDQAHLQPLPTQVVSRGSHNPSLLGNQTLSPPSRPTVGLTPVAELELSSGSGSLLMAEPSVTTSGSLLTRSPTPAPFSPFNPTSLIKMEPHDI
sequence,measurement,setting,value
AAGCTT,binding signal,FLI1,"1.31 fold enrichment (6-mer frequency, TF over GST control)"
same,binding signal,ELK1,"1.33 fold enrichment (6-mer frequency, TF over GST control)"
same,binding signal,GABPA,"1.22 fold enrichment (6-mer frequency, TF over GST control)"
same,binding signal,ERG,"1.33 fold enrichment (6-mer frequency, TF over GST control)"
same,binding signal,ELF1,"1.2 fold enrichment (6-mer frequency, TF over GST control)"
same,binding signal,EHF,"1.26 fold enrichment (6-mer frequency, TF over GST control)"
same,binding signal,SPI1,"1.23 fold enrichment (6-mer frequency, TF over GST control)"
same,binding signal,SPIB,"1.32 fold enrichment (6-mer frequency, TF over GST control)"
same,binding signal,ELK3,"1.31 fold enrichment (6-mer frequency, TF over GST control)"
same,binding signal,FEV,"1.16 fold enrichment (6-mer frequency, TF over GST control)"
same,binding signal,ETV5,"1.25 fold enrichment (6-mer frequency, TF over GST control)"
same,binding signal,HSF1,"1.84 fold enrichment (6-mer frequency, TF over GST control)"
same,binding signal,SPIC,"1.24 fold enrichment (6-mer frequency, TF over GST control)"
same,binding signal,ELF4,"1.25 fold enrichment (6-mer frequency, TF over GST control)"
same,binding signal,ELK4,"1.39 fold enrichment (6-mer frequency, TF over GST control)"
same,binding signal,ETV2,"1.31 fold enrichment (6-mer frequency, TF over GST control)"
same,binding signal,ELF3,"1.29 fold enrichment (6-mer frequency, TF over GST control)"
same,binding signal,CRX,"2.33 fold enrichment (6-mer frequency, TF over GST control)"
same,binding signal,ETV1,"1.31 fold enrichment (6-mer frequency, TF over GST control)"
